This is an account of results in article PMC7862700, “An all-to-all approach to the identification of sequence-specific readers for epigenetic DNA modifications on cytosine”.

Test in all cases: DAPPL (digital affinity profiling via proximity ligation, sequencing); 10 mM Tris-HCl pH 7.5, 50 mM NaCl, 1 mM DTT, 4% glycerol, room temperature, 30 min; GST-TFs on glutathione beads, 16-mer random dsDNA library, 0.1% formaldehyde crosslink after washing; high values mean tight binding
The target of one assay is T1, FLI1 (Homo sapiens, UniProt Q01543 1-452).
T1 sequence: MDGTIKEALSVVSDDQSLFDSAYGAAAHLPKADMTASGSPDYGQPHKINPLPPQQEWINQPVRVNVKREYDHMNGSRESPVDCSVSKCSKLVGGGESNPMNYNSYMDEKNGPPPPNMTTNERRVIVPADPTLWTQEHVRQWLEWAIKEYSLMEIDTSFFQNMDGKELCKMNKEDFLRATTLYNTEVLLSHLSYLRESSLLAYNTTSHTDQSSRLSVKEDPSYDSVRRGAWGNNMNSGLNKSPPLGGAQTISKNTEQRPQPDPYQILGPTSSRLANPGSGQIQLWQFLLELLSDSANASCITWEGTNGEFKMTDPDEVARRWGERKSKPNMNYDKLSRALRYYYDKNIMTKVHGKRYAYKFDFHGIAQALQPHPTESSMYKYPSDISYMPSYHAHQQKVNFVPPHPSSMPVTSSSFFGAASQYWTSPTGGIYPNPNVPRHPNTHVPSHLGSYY
As to conditions: protein: recombinant; tags: N-terminal GST; dsDNA, one strand shown. In outline:
(§1)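 Sequencing on an Illumina NextSeq500 followed washing, crosslinking with 0.1% formaldehyde, proximity ligation (BsaI/T4 ligase, 1 h, 37 °C) and PCR amplification of pools that had been incubated for 30 min at room temperature with 200 nmole of a random double-stranded 16-mer DNA library in Tris/NaCl/DTT/glycerol buffer. Each pool held DNA-barcoded human transcription factors, expressed in yeast as GST fusions and captured on glutathione beads, plus a tag-only sample. Binding signal is a hexamer's read frequency for a factor divided by its frequency in the tag-only sample.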

The next assay deals with T2, ELK1 (Homo sapiens, UniProt P19419 1-428).
T2 sequence: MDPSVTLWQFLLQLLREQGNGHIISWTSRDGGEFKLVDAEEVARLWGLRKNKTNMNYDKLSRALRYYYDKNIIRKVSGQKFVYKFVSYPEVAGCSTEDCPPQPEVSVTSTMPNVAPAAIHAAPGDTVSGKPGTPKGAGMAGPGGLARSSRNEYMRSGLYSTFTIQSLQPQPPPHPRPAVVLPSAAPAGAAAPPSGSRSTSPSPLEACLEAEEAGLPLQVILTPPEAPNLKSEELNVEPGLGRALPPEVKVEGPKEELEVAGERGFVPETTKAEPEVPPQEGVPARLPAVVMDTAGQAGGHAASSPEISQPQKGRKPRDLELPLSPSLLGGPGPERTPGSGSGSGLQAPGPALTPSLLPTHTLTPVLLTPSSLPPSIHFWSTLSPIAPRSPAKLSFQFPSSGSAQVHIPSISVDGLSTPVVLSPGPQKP
Particulars: protein: recombinant; tags: N-terminal GST; dsDNA, one strand shown. In a few lines:
as §1

The target of the next assay is T3, GABPA (Homo sapiens, UniProt Q06546 1-454).
T3 sequence: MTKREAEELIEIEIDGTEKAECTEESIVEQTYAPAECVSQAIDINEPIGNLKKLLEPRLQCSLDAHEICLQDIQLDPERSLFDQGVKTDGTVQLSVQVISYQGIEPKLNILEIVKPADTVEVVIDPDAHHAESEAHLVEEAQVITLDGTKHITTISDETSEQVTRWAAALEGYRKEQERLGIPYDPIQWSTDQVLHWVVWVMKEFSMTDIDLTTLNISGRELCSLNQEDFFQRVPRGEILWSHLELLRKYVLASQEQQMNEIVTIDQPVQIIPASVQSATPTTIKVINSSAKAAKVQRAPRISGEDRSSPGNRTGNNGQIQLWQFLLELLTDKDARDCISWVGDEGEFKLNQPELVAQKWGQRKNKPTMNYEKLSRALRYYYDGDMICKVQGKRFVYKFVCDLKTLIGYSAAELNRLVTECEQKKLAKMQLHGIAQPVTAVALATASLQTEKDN
Particulars: protein: recombinant; tags: N-terminal GST; dsDNA, one strand shown. In outline: as §1

The target in another assay is ELF1 (Homo sapiens, UniProt P32519 1-619). As to conditions: protein: recombinant; tags: N-terminal GST; dsDNA, one strand shown. In outline:
as §1

The target of another assay is T4, EHF (Homo sapiens, UniProt Q9NZC4 1-300).
T4 sequence: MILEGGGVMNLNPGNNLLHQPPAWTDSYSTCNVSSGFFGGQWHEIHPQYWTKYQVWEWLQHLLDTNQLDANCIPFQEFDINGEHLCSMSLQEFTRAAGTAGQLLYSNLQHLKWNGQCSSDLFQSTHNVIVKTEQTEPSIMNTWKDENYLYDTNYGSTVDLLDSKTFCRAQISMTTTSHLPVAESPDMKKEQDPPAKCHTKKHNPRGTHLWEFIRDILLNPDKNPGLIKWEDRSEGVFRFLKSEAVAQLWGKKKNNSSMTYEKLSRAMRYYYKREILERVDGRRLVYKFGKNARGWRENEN
Particulars: protein: recombinant; tags: N-terminal GST; dsDNA, one strand shown. In outline:
as §1

In another assay the target is T5, ELK3 (Homo sapiens, UniProt P41970 1-407).
T5 sequence: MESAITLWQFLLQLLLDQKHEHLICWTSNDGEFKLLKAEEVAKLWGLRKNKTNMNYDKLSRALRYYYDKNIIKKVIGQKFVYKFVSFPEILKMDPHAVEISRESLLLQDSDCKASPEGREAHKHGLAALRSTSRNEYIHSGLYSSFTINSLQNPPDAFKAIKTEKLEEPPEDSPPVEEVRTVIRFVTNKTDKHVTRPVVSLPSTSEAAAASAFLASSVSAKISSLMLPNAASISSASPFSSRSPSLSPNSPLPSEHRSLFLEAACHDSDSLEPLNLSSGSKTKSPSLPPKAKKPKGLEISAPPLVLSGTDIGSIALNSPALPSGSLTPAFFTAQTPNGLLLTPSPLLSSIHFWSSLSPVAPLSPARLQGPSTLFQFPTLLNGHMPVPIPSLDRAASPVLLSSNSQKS
Particulars: protein: recombinant; tags: N-terminal GST; dsDNA, one strand shown. In outline: as §1

For the next assay, the target named is T6, FEV (Homo sapiens, UniProt Q99581 1-238).
T6 sequence: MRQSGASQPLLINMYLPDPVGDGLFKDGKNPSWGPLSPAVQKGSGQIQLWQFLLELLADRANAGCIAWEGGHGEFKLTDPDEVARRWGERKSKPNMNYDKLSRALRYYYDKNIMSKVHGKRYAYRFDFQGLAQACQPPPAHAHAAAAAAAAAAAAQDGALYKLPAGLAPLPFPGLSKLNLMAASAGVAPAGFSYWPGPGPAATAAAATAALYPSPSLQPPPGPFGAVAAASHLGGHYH
As to conditions: protein: recombinant; tags: N-terminal GST; dsDNA, one strand shown. In outline:
as §1

The next assay deals with ETV5 (Homo sapiens, UniProt P41161 1-510). Particulars: protein: recombinant; tags: N-terminal GST; dsDNA, one strand shown. In a few lines: as §1
Chain of ETV5 (P41161 whole entry): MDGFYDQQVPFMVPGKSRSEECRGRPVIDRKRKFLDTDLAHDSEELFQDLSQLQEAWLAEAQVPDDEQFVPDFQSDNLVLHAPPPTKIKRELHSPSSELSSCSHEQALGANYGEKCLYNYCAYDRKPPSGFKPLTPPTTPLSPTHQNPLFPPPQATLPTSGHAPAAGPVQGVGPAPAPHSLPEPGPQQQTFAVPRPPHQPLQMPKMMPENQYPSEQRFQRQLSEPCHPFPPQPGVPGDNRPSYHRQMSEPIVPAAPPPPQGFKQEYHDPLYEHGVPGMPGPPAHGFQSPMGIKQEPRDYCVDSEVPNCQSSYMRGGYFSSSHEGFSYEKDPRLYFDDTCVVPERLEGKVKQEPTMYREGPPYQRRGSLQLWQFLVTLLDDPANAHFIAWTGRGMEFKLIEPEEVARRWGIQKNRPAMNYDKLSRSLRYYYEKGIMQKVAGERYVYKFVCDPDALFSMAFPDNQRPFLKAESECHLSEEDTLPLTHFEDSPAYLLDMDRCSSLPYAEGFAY
In a further assay the target is HSF1 (Homo sapiens, UniProt Q00613 1-529). As to conditions: protein: recombinant; tags: N-terminal GST; chain copies: 3; dsDNA, one strand shown. In outline:
as §1

The next assay addresses T7, SPIC (Homo sapiens, UniProt Q8N5J4 1-248).
T7 sequence: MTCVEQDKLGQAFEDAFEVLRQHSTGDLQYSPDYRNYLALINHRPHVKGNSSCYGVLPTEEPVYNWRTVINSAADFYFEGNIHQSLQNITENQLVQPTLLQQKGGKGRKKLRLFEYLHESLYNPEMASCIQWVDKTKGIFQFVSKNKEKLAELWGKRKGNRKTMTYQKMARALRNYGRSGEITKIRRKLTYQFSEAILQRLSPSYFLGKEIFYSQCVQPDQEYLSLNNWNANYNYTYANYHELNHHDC
Particulars: protein: recombinant; tags: N-terminal GST; dsDNA, one strand shown. In outline:
as §1

Another assay concerns the target ELF4 (Homo sapiens, UniProt Q99607 1-663). As to conditions: protein: recombinant; tags: N-terminal GST; dsDNA, one strand shown. In outline:
as §1

The target in the next assay is T8, ELK4 (Homo sapiens, UniProt P28324-2 1-405).
T8 sequence: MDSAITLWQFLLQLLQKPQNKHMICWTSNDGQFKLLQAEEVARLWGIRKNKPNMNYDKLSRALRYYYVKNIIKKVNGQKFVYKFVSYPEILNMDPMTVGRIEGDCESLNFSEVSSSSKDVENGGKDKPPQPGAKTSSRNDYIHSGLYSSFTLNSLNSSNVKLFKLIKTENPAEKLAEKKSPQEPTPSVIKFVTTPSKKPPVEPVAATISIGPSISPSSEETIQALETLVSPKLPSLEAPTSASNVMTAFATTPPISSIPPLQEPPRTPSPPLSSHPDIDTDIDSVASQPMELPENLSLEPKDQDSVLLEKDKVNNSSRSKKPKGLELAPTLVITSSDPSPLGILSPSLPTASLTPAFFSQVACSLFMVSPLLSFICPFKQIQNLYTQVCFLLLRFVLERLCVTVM
As to conditions: protein: recombinant; tags: N-terminal GST; dsDNA, one strand shown. In a few lines:
as §1

Another assay deals with T9, ETV2 (Homo sapiens, UniProt O00321 1-342).
T9 sequence: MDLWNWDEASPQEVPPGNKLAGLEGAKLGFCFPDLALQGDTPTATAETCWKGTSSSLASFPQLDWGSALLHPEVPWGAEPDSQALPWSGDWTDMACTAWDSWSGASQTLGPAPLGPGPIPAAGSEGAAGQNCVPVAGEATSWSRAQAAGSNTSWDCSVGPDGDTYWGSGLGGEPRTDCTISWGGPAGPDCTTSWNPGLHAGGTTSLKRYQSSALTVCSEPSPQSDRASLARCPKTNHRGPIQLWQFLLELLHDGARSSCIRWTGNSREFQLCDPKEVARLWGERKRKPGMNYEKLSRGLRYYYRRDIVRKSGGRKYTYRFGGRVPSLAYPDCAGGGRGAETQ
Particulars: protein: recombinant; tags: N-terminal GST; dsDNA, one strand shown. In outline:
as §1

The target of a further assay is T10, ELF3 (Homo sapiens, UniProt P78545 1-371).
T10 sequence: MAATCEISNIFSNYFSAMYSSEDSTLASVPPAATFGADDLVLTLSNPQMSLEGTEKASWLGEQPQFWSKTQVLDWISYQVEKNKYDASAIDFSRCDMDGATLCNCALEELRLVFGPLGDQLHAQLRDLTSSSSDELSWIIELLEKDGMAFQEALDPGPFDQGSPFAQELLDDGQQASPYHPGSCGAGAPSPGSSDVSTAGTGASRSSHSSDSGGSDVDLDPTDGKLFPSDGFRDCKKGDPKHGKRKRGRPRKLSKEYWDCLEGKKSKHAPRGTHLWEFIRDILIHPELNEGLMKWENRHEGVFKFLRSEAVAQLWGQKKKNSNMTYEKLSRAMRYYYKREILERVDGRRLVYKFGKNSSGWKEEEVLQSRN
Particulars: protein: recombinant; tags: N-terminal GST; dsDNA, one strand shown. In outline:
as §1

Another assay addresses CRX (Homo sapiens, UniProt O43186 1-299). Particulars: protein: recombinant; tags: N-terminal GST; dsDNA, one strand shown. In outline:
as §1

In a further assay the target is ETV1 (Homo sapiens, UniProt P50549 1-477). As to conditions: protein: recombinant; tags: N-terminal GST; dsDNA, one strand shown. In a few lines:
as §1

Chain of ELF4 (Q99607 whole entry): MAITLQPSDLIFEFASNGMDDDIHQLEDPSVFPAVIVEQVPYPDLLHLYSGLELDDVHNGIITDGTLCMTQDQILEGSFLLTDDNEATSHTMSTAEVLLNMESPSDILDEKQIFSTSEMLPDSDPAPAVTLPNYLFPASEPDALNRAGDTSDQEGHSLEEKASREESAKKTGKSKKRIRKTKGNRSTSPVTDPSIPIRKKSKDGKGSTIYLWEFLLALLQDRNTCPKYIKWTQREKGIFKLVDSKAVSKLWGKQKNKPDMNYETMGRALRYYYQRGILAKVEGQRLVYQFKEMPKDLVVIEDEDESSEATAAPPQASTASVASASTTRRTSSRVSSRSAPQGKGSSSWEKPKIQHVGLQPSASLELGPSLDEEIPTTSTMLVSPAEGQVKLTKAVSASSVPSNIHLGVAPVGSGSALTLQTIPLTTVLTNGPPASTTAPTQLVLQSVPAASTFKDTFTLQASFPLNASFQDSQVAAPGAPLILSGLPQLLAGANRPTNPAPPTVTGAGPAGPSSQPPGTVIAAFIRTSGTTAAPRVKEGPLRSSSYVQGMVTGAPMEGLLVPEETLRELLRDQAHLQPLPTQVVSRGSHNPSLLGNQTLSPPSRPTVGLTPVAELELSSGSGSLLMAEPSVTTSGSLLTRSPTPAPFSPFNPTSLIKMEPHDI
Chain of ELF1 (P32519 whole entry): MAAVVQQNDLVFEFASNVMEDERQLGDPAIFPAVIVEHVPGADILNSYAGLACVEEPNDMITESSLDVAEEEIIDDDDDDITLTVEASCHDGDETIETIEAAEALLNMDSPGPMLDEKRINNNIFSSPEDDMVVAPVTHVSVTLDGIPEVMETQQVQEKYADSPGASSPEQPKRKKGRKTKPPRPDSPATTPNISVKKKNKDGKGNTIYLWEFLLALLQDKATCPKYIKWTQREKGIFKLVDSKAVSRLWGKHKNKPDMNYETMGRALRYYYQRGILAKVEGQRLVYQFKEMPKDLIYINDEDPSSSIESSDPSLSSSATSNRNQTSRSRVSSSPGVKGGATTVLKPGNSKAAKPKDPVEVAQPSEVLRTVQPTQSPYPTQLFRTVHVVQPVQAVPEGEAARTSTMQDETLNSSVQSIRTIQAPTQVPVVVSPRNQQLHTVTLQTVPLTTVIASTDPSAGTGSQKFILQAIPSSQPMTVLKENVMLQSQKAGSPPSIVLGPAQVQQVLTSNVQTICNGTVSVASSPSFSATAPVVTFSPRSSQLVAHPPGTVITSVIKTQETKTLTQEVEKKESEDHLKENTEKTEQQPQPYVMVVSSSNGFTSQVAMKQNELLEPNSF
Chain of ETV1 (P50549 whole entry): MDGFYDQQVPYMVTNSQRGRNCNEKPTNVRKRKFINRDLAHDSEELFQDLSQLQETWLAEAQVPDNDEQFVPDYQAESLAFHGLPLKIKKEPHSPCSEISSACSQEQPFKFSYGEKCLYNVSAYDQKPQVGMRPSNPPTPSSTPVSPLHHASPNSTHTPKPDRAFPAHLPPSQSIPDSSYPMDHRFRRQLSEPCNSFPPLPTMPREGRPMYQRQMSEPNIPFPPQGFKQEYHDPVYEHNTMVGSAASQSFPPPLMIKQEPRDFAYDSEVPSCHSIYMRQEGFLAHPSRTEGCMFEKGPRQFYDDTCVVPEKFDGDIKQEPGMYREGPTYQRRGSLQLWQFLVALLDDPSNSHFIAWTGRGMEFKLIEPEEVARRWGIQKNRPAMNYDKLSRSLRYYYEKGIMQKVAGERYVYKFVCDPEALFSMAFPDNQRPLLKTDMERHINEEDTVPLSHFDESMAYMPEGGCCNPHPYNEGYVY
Chain of CRX (O43186 whole entry): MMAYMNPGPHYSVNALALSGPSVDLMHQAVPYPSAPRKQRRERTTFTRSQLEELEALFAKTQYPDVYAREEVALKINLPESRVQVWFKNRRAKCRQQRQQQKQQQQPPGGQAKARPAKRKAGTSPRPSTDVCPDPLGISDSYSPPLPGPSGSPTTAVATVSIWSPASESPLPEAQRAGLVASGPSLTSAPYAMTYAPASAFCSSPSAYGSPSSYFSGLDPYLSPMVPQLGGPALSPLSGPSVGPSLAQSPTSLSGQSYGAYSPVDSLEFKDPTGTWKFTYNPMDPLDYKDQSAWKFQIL
Chain of HSF1 (Q00613 whole entry): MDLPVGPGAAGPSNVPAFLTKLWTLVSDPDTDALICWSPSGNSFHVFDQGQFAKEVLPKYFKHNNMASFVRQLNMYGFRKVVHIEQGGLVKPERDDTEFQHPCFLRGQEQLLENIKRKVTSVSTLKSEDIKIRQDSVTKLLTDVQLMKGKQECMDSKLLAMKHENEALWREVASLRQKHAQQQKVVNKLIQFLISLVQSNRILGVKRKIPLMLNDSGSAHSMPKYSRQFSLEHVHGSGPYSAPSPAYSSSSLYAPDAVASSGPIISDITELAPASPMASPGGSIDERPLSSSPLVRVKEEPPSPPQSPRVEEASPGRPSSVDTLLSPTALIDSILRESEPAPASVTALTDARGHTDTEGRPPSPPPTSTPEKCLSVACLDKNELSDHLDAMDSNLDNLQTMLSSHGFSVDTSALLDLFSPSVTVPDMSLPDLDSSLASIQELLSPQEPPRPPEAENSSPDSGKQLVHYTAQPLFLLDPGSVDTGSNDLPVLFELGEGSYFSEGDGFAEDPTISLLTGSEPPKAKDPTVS

In the case of TGAGCT, the binding signal is 1.15 fold enrichment (6-mer frequency, TF over GST control) with FLI1; 1.08 fold enrichment (6-mer frequency, TF over GST control) with ELK1; 1.05 fold enrichment (6-mer frequency, TF over GST control) in the assay with GABPA; 1.02 fold enrichment (6-mer frequency, TF over GST control) in the assay with ELF1; 1.16 fold enrichment (6-mer frequency, TF over GST control) in the assay with EHF; 1.05 fold enrichment (6-mer frequency, TF over GST control) in the assay with ELK3. Besides, the binding signal was 1.09 fold enrichment (6-mer frequency, TF over GST control) with FEV; 1.07 fold enrichment (6-mer frequency, TF over GST control) in the assay with ETV5; 1.06 fold enrichment (6-mer frequency, TF over GST control) with HSF1; 1.03 fold enrichment (6-mer frequency, TF over GST control) with SPIC; 1.1 fold enrichment (6-mer frequency, TF over GST control) with ELF4; 1.17 fold enrichment (6-mer frequency, TF over GST control) with ELK4. Besides, the binding signal with ETV2 was 1.19 fold enrichment (6-mer frequency, TF over GST control); in the assay with ELF3 it was 1.23 fold enrichment (6-mer frequency, TF over GST control); with CRX, 1.35 fold enrichment (6-mer frequency, TF over GST control); with ETV1, 1.09 fold enrichment (6-mer frequency, TF over GST control).
